Here are results for six compounds from PubChem BioAssay (NCATS).

The target in assay [1] is Lysosomal acid glucosylceramidase (Homo sapiens) (UniProt P04062). The experiment in a line: Glucocerebrosidase-p2 (AID 348; in the data active means potency below about 10 µM; further: potency means the concentration at half of the fitted maximal effect). Conditions: purified GBA, blue fluorogenic substrate, 40 min. In short, it runs like this:
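Compounds titrated from 0.6 nM upwards against 0.2 nM enzyme in pH 5.9 citric acid/KH2PO4, taurocholate, tween-20; blue fluorogenic substrate 80 uM, 40 min room temperature, stopped and read Ex 365/Em 440 for AC50.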

Assay [2] can be described thus: AP1 Signaling Pathway (AID 357; active means well fitted curve in either direction with a large enough effect, not every such curve was filed as active;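 further: ME-180 reporter cells stimulated with EGF at its EC50 level; on the % scale 0 is the no-effect control and ±100 the full control effect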). Conditions: ME-180 AP-1-bla reporter, EGF-induced, beta-lactamase ratio, 5 h; at 7.69 µM (top of the series) unless noted. In short, it runs like this:
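Beta-lactamase reporter under AP-1 response element, ME-180 background. Stimulus: EC50 EGF. Compound exposure 5 h, 37 °C. Detection: CCF4, 2.5 h RT, 460/530 nm. Values: AC50 from titration.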

Assay [3] can be described thus: NFAT Signaling Pathway (AID 444; active means well fitted curve in either direction with a large enough effect, not every such curve was filed as active;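 further: carbachol stimulus at about its EC50 of 1 µM final; on the % scale 0 is the no-effect control and ±100 the full control effect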). Particulars: Jurkat NFAT-bla M1, carbachol, beta-lactamase ratio, 5 h; at 7.69 µM (top of the series) unless noted. In short, it runs like this:
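Read-out: CCF4 FRET ratio (460 nm/530 nm) after 1 h RT dye loading, used for %activity and AC50 from titration series. Cells: Jurkat NFAT-β-lactamase/M1 line, treated with compound plus 1 uM carbachol for 5 h, 37 °C.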

Assay [4] is described as follows: Stat Signaling Pathway (AID 446; active means well fitted curve in either direction with a large enough effect, not every such curve was filed as active;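 further: ME-180 cervical cancer cells given 40 pM IL-6 alongside compound; SIE-controlled beta-lactamase reporter measured as 460/530 nm FRET emission ratio; on the % scale 0 is the no-effect control and ±100 the full control effect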). Particulars: ME-180 SIE beta-lactamase reporter, IL-6 stimulated, 5 h; at 7.69 µM (top of the series) unless noted. In short, it runs like this:
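Screening format detects activators and inhibitors alike: ME-180 SIE-bla cells stimulated at 40 pM IL-6 for 5 hrs with compound, then dual-emission beta-lactamase read at 405 nm excitation.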

In assay [5] the target is Glucocorticoid receptor (Homo sapiens) (UniProt P04150). The experiment in a line: GR-GFP Redistribution (AID 450;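 active means compounds whose dose series gives a full or clear partial fitted curve of increased nuclear translocation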; further: potency means the concentration at half of the fitted maximal effect). Particulars: U2OS GR-GFP nuclear translocation, laser cytometry, 2 h.
Chain of Glucocorticoid receptor (Homo sapiens) (P04150 whole entry, looked up, the tested form may be a part): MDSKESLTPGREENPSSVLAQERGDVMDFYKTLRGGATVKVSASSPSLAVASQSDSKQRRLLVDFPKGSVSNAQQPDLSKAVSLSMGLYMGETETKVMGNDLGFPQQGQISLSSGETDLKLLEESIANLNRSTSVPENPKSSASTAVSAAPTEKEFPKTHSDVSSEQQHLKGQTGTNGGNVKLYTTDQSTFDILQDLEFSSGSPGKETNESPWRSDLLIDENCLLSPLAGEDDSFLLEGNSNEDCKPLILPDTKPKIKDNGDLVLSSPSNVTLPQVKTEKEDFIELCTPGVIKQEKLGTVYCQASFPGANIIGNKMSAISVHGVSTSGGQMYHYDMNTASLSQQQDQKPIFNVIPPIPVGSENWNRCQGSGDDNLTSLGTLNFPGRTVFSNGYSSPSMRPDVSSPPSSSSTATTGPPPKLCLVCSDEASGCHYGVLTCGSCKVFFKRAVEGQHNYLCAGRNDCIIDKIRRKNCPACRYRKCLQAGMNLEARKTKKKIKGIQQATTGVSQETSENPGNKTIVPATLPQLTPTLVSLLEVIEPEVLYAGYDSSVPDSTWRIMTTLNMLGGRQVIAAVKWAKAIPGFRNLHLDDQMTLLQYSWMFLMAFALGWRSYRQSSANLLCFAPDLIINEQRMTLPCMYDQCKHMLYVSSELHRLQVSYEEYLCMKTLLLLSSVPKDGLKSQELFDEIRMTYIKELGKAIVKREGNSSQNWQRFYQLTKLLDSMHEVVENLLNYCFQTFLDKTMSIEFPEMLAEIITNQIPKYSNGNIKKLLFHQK
For assay [6] the target is unchanged. The experiment in a line: GR-EFC Redistribution (AID 451; calls by dose curve; further: potency means the concentration at half of the fitted maximal effect). Conditions: CHO-K1 GR-EFC translocation, beta-gal luminescence, 2 h. In short, it runs like this: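 Translocation of GR-ED fusion to nuclear EA restores b-gal, read by luminescence after 1 h room-temperature detection. Engineered CHO-K1 biosensor cells, 1,000/well, exposed 2 h at 37 C to titrations up to 46 uM final.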

Assay [7] concerns the target Mitogen-activated protein kinase 10 (Mus musculus) (UniProt Q61831). The experiment in a line: JNK3 AlphaScreen Assay (AID 530; active means well fitted curve in either direction with a large enough effect, not every such curve was filed as active;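 further: kinase came from lysate of stimulated human HepG2 cells; signal reports phosphorylation of biotinylated GST-cJun 1-79 at Ser73 with 10 µM ATP; on the % scale 0 is the no-effect control and ±100 the full control effect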). Conditions: JNK3 lysate, c-Jun phosphorylation; series mostly up to 57.1 µM. In short, it runs like this: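 Room-temperature AlphaScreen kinase assay; pre-activated HepG2 lysate as JNK3 source, biotin-GST-cJun(1-79) substrate, 10 uM ATP, compound 15 min preincubation.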

Assay [8] has as its target Dual specificity protein kinase CLK4 (Homo sapiens) (UniProt Q9HAZ1). The experiment in a line: qHTS Assay for Inhibitors of CDC-like Kinase 4 (Kinase-Glo Assay) (AID 1770). Further: nearly all actives have a fitted effect of over 65% in size. Further: potency means the concentration at half of the fitted maximal effect. Conditions: recombinant Clk4, Kinase-Glo ATP depletion luminescence; series mostly up to 66.7 µM. In short, it runs like this: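 Inhibition was judged from remaining ATP, measured by Ultra-Glo luciferase bioluminescence after Clk4 (25 nM) had acted on RS peptide at 1 uM ATP for 4.5 hours, room temperature.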
(In general: qHTS replaces the single test concentration by a dilution series.)

For assay [9] the target is unchanged. The experiment in a line: qHTS Assay for Inhibitors of CDC-like Kinase 4 (ADP-Glo Assay) (AID 1771). Further: nearly all actives have a fitted effect of over 70% in size. Further: potency means the concentration at half of the fitted maximal effect. Conditions: recombinant CLK4, ADP-Glo luminescence; series mostly up to 80 µM. The procedure, abridged: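 Kinase reaction: Clk4 at 25 nM, RS repeat peptide substrate at 100 uM, ATP at 1 uM, 1 hr, room temperature. Product ADP detected as luciferase signal via ADP-Glo.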

The target of assay [10] is Ubiquitin carboxyl-terminal hydrolase 1 (Homo sapiens) (UniProt O94782). The experiment in a line: Inhibitors of USP1/UAF1: Pilot qHTS (AID 504865).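 Further: rhodamine fluorescence freed from ubiquitin-rhodamine substrate followed over time; top concentration of the series differs between compounds; on the % scale 0 is the no-effect control and ±100 the full control effect; nearly all actives have a fitted effect of over 35% in size.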 Conditions: purified USP1/UAF1, Ub-rhodamine cleavage fluorescence; series mostly up to 54.9 µM. The procedure, abridged: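 Kinetic fluorescence assay: 1nM USP1/UAF1, 15 min compound preincubation, then 150nM Ub-Rho; 480/540 nm.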
Chain of Ubiquitin carboxyl-terminal hydrolase 1 (Homo sapiens) (O94782 whole entry, looked up): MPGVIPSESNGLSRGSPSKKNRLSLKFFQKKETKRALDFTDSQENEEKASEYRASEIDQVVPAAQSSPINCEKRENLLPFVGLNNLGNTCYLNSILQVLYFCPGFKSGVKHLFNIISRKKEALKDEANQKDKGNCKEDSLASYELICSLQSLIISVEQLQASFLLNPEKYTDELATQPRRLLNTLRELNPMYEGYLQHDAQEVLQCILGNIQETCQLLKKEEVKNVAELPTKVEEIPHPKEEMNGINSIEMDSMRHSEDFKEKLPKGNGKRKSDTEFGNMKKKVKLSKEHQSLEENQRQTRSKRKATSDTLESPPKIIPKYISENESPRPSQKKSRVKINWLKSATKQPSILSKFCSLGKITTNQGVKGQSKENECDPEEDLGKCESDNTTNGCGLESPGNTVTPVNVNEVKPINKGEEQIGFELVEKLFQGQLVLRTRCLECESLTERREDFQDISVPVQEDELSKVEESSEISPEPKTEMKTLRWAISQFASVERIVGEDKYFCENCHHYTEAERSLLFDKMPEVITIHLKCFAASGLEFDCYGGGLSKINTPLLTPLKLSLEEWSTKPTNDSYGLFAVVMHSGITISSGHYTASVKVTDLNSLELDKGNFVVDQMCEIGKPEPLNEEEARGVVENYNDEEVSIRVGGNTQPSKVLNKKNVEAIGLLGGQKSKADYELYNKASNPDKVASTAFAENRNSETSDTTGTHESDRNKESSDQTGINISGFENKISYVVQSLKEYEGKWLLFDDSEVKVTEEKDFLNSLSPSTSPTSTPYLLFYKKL

The nature of assay [11]: Primary qHTS for small molecule stabilizers of the endoplasmic reticulum resident proteome: Secreted ER Calcium Modulated Protein (SERCaMP) assay (AID 1508630). Further: on the % scale 0 is the no-effect control and ±100 the full control effect. Conditions: SH-SY5Y GLuc-SERCaMP (Gaussia luciferase released on ER calcium loss) secretion, thapsigargin, luminescence; series mostly up to 38.4 µM. The procedure, abridged:
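GLuc-SERCaMP-expressing SH-SY5Y cells, pretreated 16 h with compound, are challenged with thapsigargin to empty ER calcium stores; after 4 h, coelenterazine is added directly to the medium and luminescence is imaged.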

Assay [12] addresses 3',5'-cyclic-AMP phosphodiesterase 4B (Homo sapiens) (UniProt Q07343). The experiment in a line: qHTS Assay for Inhibitors of PDE-IV (AID 607; active means well fitted activation curve with a large enough effect in the main read-out, with a control signal flat, not every such curve was filed as active; further: % of control where 0% means no effect). Conditions: HEK293 ACTOne CNG channel cells, membrane potential fluorescence; series mostly up to 22.9 µM. The procedure, abridged: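 The readout is membrane depolarisation from a cAMP-sensing CNG channel, detected with a potential dye at ex 535/em 590. Cells were HEK293-derived (endogenous PDE-IV) at 1000 cells/well, titrated up to 22.9 uM final.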

The nature of assay [13]: qHTS Assay for Identification of Small Molecule Agonists for Hypoxia Response Element Signaling Pathway (AID 914; active means well fitted activation curve with a large enough effect in the signal ratio, with a control signal flat, not every such curve was filed as active; the % refers to the signal ratio; further: % of control where 0% means no effect). Particulars: ME-180 (cervical carcinoma) HRE-bla reporter, beta-lactamase ratio, CoCl2, 17 h; activation: hits give high values. The procedure, abridged:
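HRE-bla ME-180 cells with beta-lactamase reporter under hypoxia response element, compounds with EC50 CoCl2 for 17 hours at 37 C. CCF4 substrate, 460nm/530nm emission ratio gave %Activity; AC50 from titration series.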

Assay [14] concerns the target Cytochrome P450 3A4 (Homo sapiens) (UniProt P08684). The experiment in a line: qHTS Assay for Activators of Cytochrome P450 3A4 (AID 885). Further: nearly all actives have a fitted effect of over 65% in size. Conditions: recombinant CYP3A4, Luciferin-PPXE luminescence, 60 min; series mostly up to 57.1 µM. In short, it runs like this: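 Steps: enzyme/substrate mix dispensed; compound added, 10 min RT; NADPH regeneration solution added, 60 min RT; luciferin detection buffer stops reaction; 20 min later luminescence measured.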

In assay [15] the target is Cytochrome P450 1A2 (Homo sapiens) (UniProt P05177). The experiment in a line: p450-cyp1a2 (AID 410; calls by dose curve; further: potency means the concentration at half of the fitted maximal effect). Particulars: recombinant CYP1A2, luciferin-ME demethylation, luminescence; series mostly up to 57 µM. The procedure, abridged: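 Inhibition was calculated relative to 57 uM furafylline (full inhibition). The reaction used human CYP1A2 at 20nM with Luciferin-ME at its Km, 100uM, driven by an NADPH-regenerating system for 60 min at room temperature.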

The target of assay [16] is Cytochrome P450 2C9 (Homo sapiens) (UniProt P11712). The experiment in a line: qHTS Assay for Inhibitors and Substrates of Cytochrome P450 2C9 (AID 883). Further: on the % scale 0 is the no-effect control and ±100 the full control effect; nearly all actives have a fitted effect of over 60% in size. Particulars: recombinant CYP2C9, luciferin-H luminescence, 60 min; series mostly up to 57.1 µM. The procedure, abridged:
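Turnover of Luciferin-H (100uM, KM) by 10nM human CYP2C9 was measured over 60 min at 37C with NADPH regeneration; inhibitors and some substrates reduce luminescence. Data normalized to sulphaphenazole 57uM.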

Assay [17] deals with Cytochrome P450 3A4 (Homo sapiens) (UniProt P08684). The experiment in a line: qHTS Assay for Inhibitors and Substrates of Cytochrome P450 3A4 (AID 884). Further: potency means the concentration at half of the fitted maximal effect; nearly all actives have a fitted effect of over 50% in size. Particulars: recombinant CYP3A4, Luciferin-PPXE luminescence; series mostly up to 57.1 µM. In short, it runs like this:
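20 nM human CYP3A4 with 25 uM Luciferin-PPXE (at KM) in 200 mM KPO4, preincubated 10 min with compound; NADPH regeneration started a 60 min RT reaction. Luciferin detected by luminescence, normalized to 57 uM ketoconazole as full inhibition.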

Assay [18] addresses Cytochrome P450 2D6 (Homo sapiens) (UniProt P10635). The experiment in a line: qHTS Assay for Inhibitors and Substrates of Cytochrome P450 2D6 (AID 891). Further: potency means the concentration at half of the fitted maximal effect; nearly all actives have a fitted effect of over 60% in size. Conditions: recombinant CYP2D6, luciferin-ME EGE luminescence; series mostly up to 57.1 µM. In short, it runs like this:
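Human CYP2D6 (5 nM) with 30 uM Luciferin-ME EGE (at Km) in 100 mM KPO4, compound preincubated 10 min, then NADPH regeneration system for 60 min at room temperature. Luciferin read by luminescence; normalized to 1.43 uM quinidine.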

Values without a mark were called inactive. Records with an inconclusive call do not appear. Active and inactive are the calls of the source. Unless noted, the call rests on the fitted dose curve; in most records, active means well fitted curve in the direction sought with a large enough effect; inconclusive means small, poorly fitted or top-dose-only effect, or another doubt; inactive means no such curve, though single readings can be large; an effect the other way counts as inactive or inconclusive.

Chain of Lysosomal acid glucosylceramidase (Homo sapiens) (P04062 whole entry, looked up): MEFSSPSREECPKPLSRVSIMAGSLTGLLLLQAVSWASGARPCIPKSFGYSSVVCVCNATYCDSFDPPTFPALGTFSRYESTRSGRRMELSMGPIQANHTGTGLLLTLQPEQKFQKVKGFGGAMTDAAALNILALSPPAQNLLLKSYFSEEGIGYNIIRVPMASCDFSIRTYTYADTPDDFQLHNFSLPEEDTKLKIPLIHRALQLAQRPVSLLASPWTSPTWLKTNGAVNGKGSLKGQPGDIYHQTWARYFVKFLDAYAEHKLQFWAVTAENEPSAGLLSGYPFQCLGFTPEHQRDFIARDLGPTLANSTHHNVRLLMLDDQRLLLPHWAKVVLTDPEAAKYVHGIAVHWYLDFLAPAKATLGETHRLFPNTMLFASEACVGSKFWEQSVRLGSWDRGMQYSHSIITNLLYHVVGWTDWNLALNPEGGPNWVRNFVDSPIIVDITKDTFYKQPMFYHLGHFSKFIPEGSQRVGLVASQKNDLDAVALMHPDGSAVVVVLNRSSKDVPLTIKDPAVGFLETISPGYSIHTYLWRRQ
Chain of Cytochrome P450 3A4 (Homo sapiens) (P08684 whole entry, looked up): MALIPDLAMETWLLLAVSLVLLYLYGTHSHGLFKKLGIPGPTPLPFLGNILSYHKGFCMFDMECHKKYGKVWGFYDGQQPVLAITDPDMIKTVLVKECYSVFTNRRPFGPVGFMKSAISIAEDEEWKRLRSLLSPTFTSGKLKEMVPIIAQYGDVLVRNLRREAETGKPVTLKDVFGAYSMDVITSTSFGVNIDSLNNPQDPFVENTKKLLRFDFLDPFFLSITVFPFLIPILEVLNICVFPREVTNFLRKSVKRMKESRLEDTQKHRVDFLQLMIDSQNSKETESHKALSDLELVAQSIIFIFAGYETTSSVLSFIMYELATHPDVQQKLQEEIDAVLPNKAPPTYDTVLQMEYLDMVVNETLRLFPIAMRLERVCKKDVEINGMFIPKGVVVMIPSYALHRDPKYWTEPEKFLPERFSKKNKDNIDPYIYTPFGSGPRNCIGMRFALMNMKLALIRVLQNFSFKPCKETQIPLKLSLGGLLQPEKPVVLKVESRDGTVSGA
Chain of Dual specificity protein kinase CLK4 (Homo sapiens) (Q9HAZ1 whole entry, looked up): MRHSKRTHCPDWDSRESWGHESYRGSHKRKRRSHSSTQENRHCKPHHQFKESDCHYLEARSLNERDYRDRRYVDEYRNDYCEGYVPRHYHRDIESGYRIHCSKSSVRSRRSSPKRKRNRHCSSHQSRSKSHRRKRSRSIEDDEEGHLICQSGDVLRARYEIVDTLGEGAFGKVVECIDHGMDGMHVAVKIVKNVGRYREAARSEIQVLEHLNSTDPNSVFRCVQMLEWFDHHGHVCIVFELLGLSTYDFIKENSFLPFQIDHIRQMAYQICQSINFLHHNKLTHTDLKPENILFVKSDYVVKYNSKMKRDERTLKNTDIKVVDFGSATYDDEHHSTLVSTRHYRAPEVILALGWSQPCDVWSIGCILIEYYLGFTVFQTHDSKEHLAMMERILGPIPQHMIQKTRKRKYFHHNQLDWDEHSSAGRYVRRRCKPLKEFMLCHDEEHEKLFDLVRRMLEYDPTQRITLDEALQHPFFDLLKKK
Chain of 3',5'-cyclic-AMP phosphodiesterase 4B (Homo sapiens) (Q07343 whole entry, looked up): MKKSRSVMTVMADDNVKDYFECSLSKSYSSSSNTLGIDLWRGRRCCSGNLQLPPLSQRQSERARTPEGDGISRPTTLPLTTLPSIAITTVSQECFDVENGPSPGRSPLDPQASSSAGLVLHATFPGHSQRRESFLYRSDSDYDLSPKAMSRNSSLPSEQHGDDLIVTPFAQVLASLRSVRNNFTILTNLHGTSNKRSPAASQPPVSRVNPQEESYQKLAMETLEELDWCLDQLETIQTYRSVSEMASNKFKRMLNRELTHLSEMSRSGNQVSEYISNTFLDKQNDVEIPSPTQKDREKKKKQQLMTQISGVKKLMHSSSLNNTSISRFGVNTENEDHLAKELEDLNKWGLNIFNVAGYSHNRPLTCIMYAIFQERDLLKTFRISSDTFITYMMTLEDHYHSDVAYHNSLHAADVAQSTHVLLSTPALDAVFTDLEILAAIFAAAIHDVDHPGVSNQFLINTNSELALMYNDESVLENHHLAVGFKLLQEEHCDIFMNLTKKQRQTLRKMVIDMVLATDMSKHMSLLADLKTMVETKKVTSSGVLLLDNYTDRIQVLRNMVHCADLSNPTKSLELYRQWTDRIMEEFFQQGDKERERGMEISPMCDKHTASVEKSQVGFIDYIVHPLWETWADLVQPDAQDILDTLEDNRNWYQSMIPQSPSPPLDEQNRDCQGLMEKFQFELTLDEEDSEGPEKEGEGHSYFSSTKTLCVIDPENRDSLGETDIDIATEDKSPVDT
Chain of Cytochrome P450 2D6 (Homo sapiens) (P10635 whole entry, looked up): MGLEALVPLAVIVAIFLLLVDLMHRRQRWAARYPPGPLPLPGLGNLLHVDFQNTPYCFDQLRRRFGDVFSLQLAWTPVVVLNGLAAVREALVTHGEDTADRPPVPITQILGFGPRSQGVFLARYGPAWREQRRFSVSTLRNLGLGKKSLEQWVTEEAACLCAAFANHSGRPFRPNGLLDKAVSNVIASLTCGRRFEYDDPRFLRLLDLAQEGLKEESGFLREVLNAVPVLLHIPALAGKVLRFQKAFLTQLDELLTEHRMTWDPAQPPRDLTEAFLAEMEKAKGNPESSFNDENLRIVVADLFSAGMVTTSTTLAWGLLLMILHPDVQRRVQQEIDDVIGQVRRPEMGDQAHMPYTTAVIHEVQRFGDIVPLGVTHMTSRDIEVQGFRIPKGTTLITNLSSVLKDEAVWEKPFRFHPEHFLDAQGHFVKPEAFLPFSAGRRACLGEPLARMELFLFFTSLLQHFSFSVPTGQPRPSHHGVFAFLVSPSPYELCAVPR
Chain of Cytochrome P450 2C9 (Homo sapiens) (P11712 whole entry, looked up): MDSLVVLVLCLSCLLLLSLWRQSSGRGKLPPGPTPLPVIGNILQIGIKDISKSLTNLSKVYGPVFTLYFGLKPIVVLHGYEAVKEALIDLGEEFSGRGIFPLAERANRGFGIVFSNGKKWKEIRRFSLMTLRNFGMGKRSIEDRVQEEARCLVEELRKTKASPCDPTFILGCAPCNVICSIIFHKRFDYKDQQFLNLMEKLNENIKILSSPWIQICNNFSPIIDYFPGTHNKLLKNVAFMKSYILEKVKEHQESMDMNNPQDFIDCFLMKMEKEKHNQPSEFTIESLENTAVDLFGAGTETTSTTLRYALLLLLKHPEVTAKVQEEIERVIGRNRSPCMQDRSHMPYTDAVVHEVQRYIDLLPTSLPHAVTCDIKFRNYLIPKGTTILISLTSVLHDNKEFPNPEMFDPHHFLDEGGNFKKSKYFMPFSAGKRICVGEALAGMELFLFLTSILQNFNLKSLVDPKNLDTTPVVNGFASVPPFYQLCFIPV

Take `FC(F)(F)c1ccccc1-c1nccc(-n2ccnc2)n1`: the Potency is greater than 11.4 µM in [1]; greater than 46 µM in [5]; greater than 46 µM in [6]; 15.8 µM (active) in assay [8]; 25.1 µM (active) in [9]. In addition, the activity change, negative = inhibition in assay [2] is -7.77%; in [3] it was 2.35%. Further, the activity, negative = inhibition in [4] was 0.859%. The Potency result in assay [7] and in assay [10] was “inactive” each time. For the same compound, the result in assay [11] was inactive.

Regarding `CN(C)c1ccc(-c2ccc3ncnc(N(C)Cc4ccco4)c3c2)cc1`, the Potency was greater than 11.4 µM in [1]; greater than 46 µM in assay [5]; greater than 46 µM in assay [6]; 8.91 µM (active) in assay [8]; 7.08 µM (active) in [9]. Moreover, the activity change, negative = inhibition in assay [2] is -28.7%. The activity, negative = inhibition in assay [4] is -0.793%. In addition, the Potency entry in [7], in assay [12] and in assay [10] was “inactive” in each case. In assay [13], the activation was -3.37%. Besides, the outcome in assay [11] was inactive.

Take `Cc1nc2cnc(Oc3ccccc3)nc2n(Cc2cccs2)c1=O`: the Potency in assay [1] was greater than 11.4 µM; in assay [5] it was greater than 9.22 µM; in assay [6], greater than 46 µM. The activity change, negative = inhibition was -17.8% in [2] and 20.1% in assay [3]. Also, the activity, negative = inhibition in [4] is -0.465%. Moreover, the Potency result in assay [7], in assay [12], in assay [14], in assay [8] and in [9] was “inactive” in each case. Besides, in assay [11], the result was inactive.

Turning to `Cc1noc(C)c1-c1nc(N(C)Cc2ccco2)c2ccccc2n1`, the Potency is greater than 11.4 µM in assay [1]; greater than 46 µM in assay [5]; greater than 46 µM in [6]; 28.2 µM (active) in assay [8]; 35.5 µM (active) in assay [9]. In addition, the activity change, negative = inhibition in [2] was -1.42%. In addition, in assay [4], the activity, negative = inhibition is -25.7%. In addition, the Potency result in assay [12] and in [10] was “inactive” each time. The outcome in assay [11] was inactive.

With `FC(F)(F)c1ccccc1-c1nccc(NCCN2CCOCC2)n1`, the Potency in assay [1] was greater than 11.4 µM; in assay [5], greater than 46 µM; in assay [6], greater than 46 µM. Moreover, the activity change, negative = inhibition in assay [2] is 27.9%. Further, in assay [4], the activity, negative = inhibition is -13.3%. For the same compound, the Potency result in assay [7], in assay [12], in assay [14], in assay [8], in assay [9] and in assay [10] was “inactive” throughout. The outcome in assay [11] was inactive.

As for `CC(=O)NCCNc1nc(-c2ccccc2C)nc2ccccc12`, the Potency in [1] is greater than 11.4 µM; in [15] it was 6.31 µM (active); in assay [17], 5.01 µM (active); in assay [18] it was 5.01 µM (active); in [8] it was 22.4 µM (active); in assay [9], 15.8 µM (active). The activity change, negative = inhibition in assay [2] was 7.34%; in assay [3] it was -9.21%; in assay [16], 46.4% [at 2.29 µM]. Also, the activity, negative = inhibition in [4] is 7.37%. In addition, the Potency result in [7], in assay [14] and in assay [10] was “inactive” in each case. Further, the activation in assay [13] was -1%. The result in assay [11] was inactive.
